The structures appear in SMILES notation. Screen size: about 340,000 compounds; about 2,500 (0.74%) were called active. Shown is part of a subset that was picked to be rich in actives. A number with no mark means an inactive call.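 Rule for the calls: active = inhibition above about 55% (limit read from the data); inactive = the rest.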

The nature of this test: blockers of Gli reporter signaling – luciferase luminescence, Sufu-KO-LIGHT cells, uHTS, primary screen (AID 588413).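 Note: 0% = DMSO-treated cells and 100% = wells with medium but no cells.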 The note with it: Sufu-KO-LIGHT fibroblasts, at 5 µM, stronger effect = higher value.
As for `Cc1ccc(NC(=O)[C@H](Cc2ccccc2)NC(=O)C2CCNCC2)cc1`, the inhibition (usually the relative decrease from the control value, in per cent) is 2.89%. As for `CC(C)(C)OC(=O)C[C@H]1C/C=C\C[C@@H](CC(=O)N[C@H](CO)Cc2ccccc2)C(=O)NC[C@@H](c2ccccc2)OC1=O`, the inhibition was 4.33%.

In the case of `COC(=O)Cc1nc2c(N)nc(N)nc2[nH]c1=O`, the inhibition was 5.09%. To `NC(=O)C1(Nc2ccccc2Cl)CCCC1` belongs 4.9%. For the molecule `O=C(CC(O)(C(F)(F)F)C(F)(F)F)Nc1ccc(Cl)c(Cl)c1`, the inhibition is 78.9% (active). The figure for `CCCN(CCC)C(=O)C1c2ccccc2Oc2ccccc21` is -1.09%; for `Cn1ccsc1=NC(=O)c1cc(S(=O)(=O)N2CCOCC2)ccc1Cl` it is -4.66%; for `COc1ccc(-c2c(C#Cc3ccsc3)c3cc(-c4ccc(CN5CCOCC5)cc4)ccc3n2C)cc1` it is 9.39%.

As to `c1ccc(C(c2ccccc2)N2CCN(Cc3nnnn3C3CCCCC3)CC2)cc1`, the inhibition is -7.75%.

In the case of `O=C(OC12CC3CC(CC(C3)C1)C2)c1ccc(NCc2cc(O)ccc2O)cc1`, the inhibition is 70.4% (active). `COc1ccc(C2=Nn3c(nnc3-c3ccccc3OC)SC2)cc1OC1CCCC1`: the inhibition is 67.1% (active). The figure for `COc1ccc(OC(C)C(=O)Nc2cccnc2)cc1` (stereo unspecified) is -1.18%. For `C=CCc1c(C)nc2cc(-c3ccccc3)[nH]n2c1=O`, the inhibition is 27.4%. To `Cn1c(N)c(C(=O)COC(=O)/C=C/c2ccc(OC(F)F)cc2)c(=O)n(C)c1=O` belongs 5.01%; to `COc1cccc(-n2cc(C(=O)O)c3ccccc3c2=O)c1`, 59.2% (active). For the molecule `CCc1ccc(C2C(C#N)=C(N)N(N3CCOCC3)C3=C2C(=O)CC(C)(C)C3)s1` (stereo unspecified), the inhibition was 96.7% (active). The figure for `Cn1c(=O)n(C)c2cc(CNc3ccc(N4CCOCC4)c(C(=O)O)c3)ccc21` is 5.36%; for `O=C1CSC(=O)N1CCOCCN1C(=O)CSC1=O` it is -19.6%. The figure for `Cn1cnc2c1c(=O)n(Cc1ccccc1C#N)c(=O)n2C` is 6.5%.

In the case of `O=C1/C(=C/c2ccc(F)cc2)SC(=S)N1NS(=O)(=O)c1ccccc1`, the inhibition is 59.1% (active). The figure for `Cc1cc(C)c(NC(=O)CSc2nc3ccncc3[nH]2)c(C)c1` is -7.29%. Consider `Cc1cccc(NC(=O)C2CCCN2S(=O)(=O)c2ccc(F)cc2)c1C` (stereo unspecified), for which the inhibition is 10.9%. For `Brc1c(CSc2nncc3ccccc23)nc2ccccn12`, the inhibition is 65% (active). For `CC(C)(C)c1ccc(OC2=CS(=O)(=O)c3ccccc32)cc1`, the inhibition was -36.6%.

`CC1CCCN(CC(O)COCc2ccccc2)C1` (stereo unspecified): the inhibition is 12.2%. For the molecule `CC1(C)CCSC(/C=C/c2ccccc2)=N1`, the inhibition was 4.7%.

Take `CCC1CCCCN1C(=S)NC(=O)c1ccco1` (stereo unspecified): the inhibition is 3.37%.

As to `CCOc1ccc2nc(N(CCCN(C)C)C(=O)c3ccc(C(=O)c4ccccc4)cc3)sc2c1`, the inhibition was 65.2% (active). Turning to `Clc1cc(-c2ccc(/C=N/n3cnnc3)o2)ccc1Br`, the inhibition is 3.67%.

On to `Cn1c(=O)c2c(nc(OCc3cccnc3)n2Cc2ccccc2)n(C)c1=O`, for which the inhibition is 8.04%. Regarding `CN1CCN(CCC(=O)N/N=C/C=C2\N(C)c3ccccc3C2(C)C)CC1`, the inhibition was 29.6%.

On to `CC1(C)CC(=O)C=C(N2CCOCC2)C1`, for which the inhibition was -5.06%. As to `CN(CC(=O)Nc1cccc(F)c1)C(=O)C1=COCCO1`, the inhibition is -13.3%. Regarding `CCOC(=O)c1ccccc1NC(=O)c1c(N)n(C)c(=O)[nH]c1=O`, the inhibition was 5.02%. `O=[N+]([O-])c1cc([N+](=O)[O-])c(Oc2cc(F)cc(F)c2F)cc1NN1CCCCC1`: the inhibition is -2.49%. To `CC(C)(C)c1ccc(C(=O)NCc2ccco2)cc1` belongs -4.01%. For the molecule `N#CCC(=O)Nc1ccc(C(=O)OCC(=O)Nc2sc3c(c2C#N)CCCC3)cc1`, the inhibition is -9.19%. As for `COc1ccc(/C(C)=N\NC(=O)c2ccc(-c3ccccc3)cc2)c(F)c1`, the inhibition was 2.32%. For the molecule `COc1cccc(NC(=O)COC(=O)CCOc2ccccc2OC)c1`, the inhibition is -1.81%. To `Cc1ccc(-n2c(SCC(=O)N/N=C/C=C/c3ccccc3[N+](=O)[O-])nc3ccccc3c2=O)cc1` belongs 14.2%; to `CCOc1ccc(-n2c(O)c(/C=N/Nc3nc(C)cc(C)n3)c3ccccc3c2=O)cc1`, 61.7% (active). As to `CCC1([N+](=O)[O-])COC(c2ccc(C(C)C)cc2)OC1` (stereo unspecified), the inhibition is -31.9%. As to `CCN(Cc1cc2cc(C)ccc2[nH]c1=O)S(=O)(=O)c1ccccc1`, the inhibition is 0.68%. As to `COc1cc(/C=N/NC(=O)c2cc(-c3ccccc3C)nc3ccccc23)cc(OC)c1O`, the inhibition is 3.09%. In the case of `CCOc1ccccc1NC(=S)C(=C([O-])c1ccc2c(c1)OCCO2)[n+]1ccc(CC)cc1`, the inhibition is -43.8%. To `COc1ccc(Nc2ncnc3ccc(Br)cc23)c(OC)c1` belongs 26.3%; to `CN(Cc1ccc(CNC[C@H]2O[C@@H](n3cnc4c(N)ncnc43)[C@H](O)[C@@H]2O)o1)S(C)(=O)=O`, -0.83%. For the molecule `COC(=O)CNC(=O)c1cc(-c2ccncc2)nc2ccccc12`, the inhibition was -8.23%. In the case of `CCCCCCCCCCOC(=O)Cn1c(COc2ccc(C)cc2)[n+](C)c2ccccc21`, the inhibition was 83.1% (active).

Turning to `CC1CCCN(C(=O)CN2C(=O)c3ccccc3S2(=O)=O)C1` (stereo unspecified), the inhibition was 6.76%. For `COc1cc(C(F)(F)F)c(C(=O)N(C)c2ccc(Cl)cc2)cn1`, the inhibition was 0.82%. To `CC[C@H]1CN2CCc3cc(OC)c(OC)cc3[C@@H]2C[C@@H]1C[C@H]1NCCc2cc(OC)c(OC)cc21` belongs 71.3% (active); to `CCCCOc1ccc(NC(=O)CSCC(=O)OCC)cc1`, 0.02%; to `COc1ccc(OC)c(C2C3=C(N=c4s/c(=C\c5cccc(O)c5)c(=O)n42)c2ccccc2CC3)c1` (stereo unspecified), -4.15%. To `CCOC(=O)C1CCCN(CCSc2ccc(C)cc2)C1` (stereo unspecified) belongs 21.1%; to `CCn1c(C)cc(=O)cc1-c1ccc(Cl)cc1`, 8.82%. Turning to `OC(c1ccc(Cl)cc1)C(CN1CCOCC1)c1ccccc1` (stereo unspecified), the inhibition was -27.6%. The figure for `N#C/C=C/N1CCN(Cc2ccc3c(c2)OCO3)CC1` is 1.76%. To `Cc1ccc(S(=O)(=O)NC(C)C(=O)Nc2ccccc2C(=O)N2CCCC2)cc1` (stereo unspecified) belongs 95% (active); to `Cc1ccc(NC(=O)c2cccc(S(=O)(=O)N3CCCc4ccccc43)c2)nc1`, -3.22%.

With `Cc1ccc(-c2nc3c(cnn3-c3ccccc3)c(=O)o2)cc1`, the inhibition is 56.1% (active). Turning to `CC(=O)OC(C)C[N+](C)(C)C` (stereo unspecified), the inhibition is 15.8%. In the case of `O=C1/C(=C\Nc2ccccc2)CCN1c1ncccn1`, the inhibition is -39%. As for `O=c1c2cc([N+](=O)[O-])ccc2nc2n1CCC2`, the inhibition was -23.1%. Regarding `CCC(Cc1ccccc1)NC(=O)C1CCCCC1` (stereo unspecified), the inhibition was 63.1% (active). Consider `N#Cc1c(-c2ccccc2)nc(SCc2cccc(C(F)(F)F)c2)[nH]c1=O`, for which the inhibition was 2.78%. Regarding `C=CCOc1nc2c(c(=O)n(C)c(=O)n2C)n1Cc1ccc(Cl)cc1Cl`, the inhibition is 62% (active). As for `COc1ccc(CCNC(=O)CSc2nc3[nH]ncc3c(=O)n2-c2cccc(C(F)(F)F)c2)cc1OC`, the inhibition was 0.76%. For `CCc1c(C)nc2cc(C)[nH]n2c1=O`, the inhibition is 75% (active). To `CCOc1cc(C2/C(=C(/O)c3ccc(S(=O)(=O)N4CCCCC4)cc3)C(=O)C(=O)N2CCOC)ccc1O` (stereo unspecified) belongs -6.41%; to `CC1OC2C(OC1C)N(S(C)(=O)=O)CCN2S(C)(=O)=O` (stereo unspecified), -7.55%; to `CN(C(=O)c1cccc([N+](=O)[O-])c1)c1ccccc1C(=O)NCc1ccccc1`, 0.49%. Take `CCCCCN(C(=O)NC(=O)Nc1cccc(C)c1C)S(C)(=O)=O`: the inhibition is -3.52%.

Turning to `Cc1ccc2nc(-c3ccc(Br)cc3)cn2c1`, the inhibition was 20.9%. Take `O=C(NCC(=O)N1CCCCCCC1)c1ccccc1Cl`: the inhibition was -20.5%. The figure for `CCOc1ccc(NC(=S)N2CCCCCC2)cc1` is -2.25%.

For `CCOC(=O)c1ccc(NC(=O)Cn2cnc3cc(C)c(C)cc32)cc1`, the inhibition was 65% (active). The figure for `CCCc1cc(=O)[nH]c(SCC(=O)c2cc(C)n(CCC)c2C)n1` is 1.52%; for `CCN(CC)S(=O)(=O)c1ccc(N(C)Cc2ccc(C(F)(F)F)cc2)nc1` it is 17.7%. With `Cc1coc2c1c(C)cc1oc(=O)c(CC(=O)NCC(=O)N[C@H](C(=O)O)C(C)C)c(C)c12`, the inhibition is 23.9%. Regarding `Cc1ccc(S(=O)(=O)NCCC(=O)NC2CCN(Cc3ccccc3)CC2)cc1`, the inhibition was 3.57%. On to `Clc1ccc(C[n+]2cc(-c3ccccc3)n3c2CCC3)cc1`, for which the inhibition is 49.7%. The figure for `COc1ccc(C(=O)Nc2cccc(/C=C(/CCC(=O)O)c3nc4ccccc4s3)c2)cc1` is -20.1%. The figure for `COc1ccccc1NC(=O)CCSc1nnc(-c2ccc(O)cc2)o1` is -0.57%. To `CC(CN1CCC(n2nccc2NC(=O)C2CCCC2)CC1)c1ccccc1` (stereo unspecified) belongs 8.83%; to `O=C(COc1ccc(Cl)cc1Cl)NCCCNC(=O)c1cnccn1`, -2.79%; to `CCCc1nnc(SCC(=O)Nc2ccc(C(=O)OCC)cc2)o1`, -7.14%.

`COCCCN(C(=O)CSCc1ccc(C)cc1)c1c(N)n(Cc2ccccc2)c(=O)[nH]c1=O`: the inhibition is -6.23%. As to `Oc1ccc(/C=N/Nc2ccc(C(F)(F)F)cn2)cc1O`, the inhibition is 75.1% (active). To `CCOc1ccc(NC(=O)c2ccc(NC(=O)CN3C(=O)C(=O)N(CC(C)C)C3=O)cc2)cc1` belongs -34.9%. For `COc1ccc2c(c1)CCNC2Cc1ccc(OC)c(O)c1` (stereo unspecified), the inhibition was 7.38%.

For the origin of these results see PubChem BioAssay AID588413 (Sanford-Burnham Center for Chemical Genomics, 2011).
